Inconclusive results are not listed. Activity calls are given as the source filed them. Unless noted, calls come from the whole dose curve; as a rule, active = well fitted curve in the direction sought with a large enough effect; inconclusive = small, poorly fitted or top-dose-only effect, or another doubt; inactive = no such curve, though single readings can be large; an effect the other way counts as inactive or inconclusive.

A short description of assay [1]: qHTS profiling for inhibitors of Plasmodium falciparum proliferation (AID 504749). Note: nearly all actives have a fitted effect of over 60% in size. Note: potency is the fitted concentration of half-maximal effect. To be noted: P. falciparum in erythrocytes, SYBR Green DNA, 72 h; series mostly up to 28.7 µM. A digest of the protocol:
(§1)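 SYBR Green fluorescence of parasite DNA, read after lysis and overnight dark incubation, measured growth over 72 h in erythrocyte culture at 0.3% parasitemia and 2.5% hematocrit. Data normalised to DMSO and 0.29 uM artemisinin, with plate-drift correction.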
On the technique in general: Quantitative high-throughput screening tests each substance at several concentrations.

The next assay deals with 3D7. The description is as above. To be noted: P. falciparum in erythrocytes, SYBR Green DNA, 72 h; series mostly up to 28.7 µM. The essentials:
as §1

For another assay, the system named is 7G8. Described as above. The settings on record: P. falciparum in erythrocytes, SYBR Green DNA, 72 h; series mostly up to 28.7 µM. A digest of the protocol:
as §1

For another assay, the system named is AS120. The assay is described as above. The settings on record: P. falciparum in erythrocytes, SYBR Green DNA, 72 h; series mostly up to 28.7 µM. A digest of the protocol:
as §1

In a further assay the test system is C2A. The assay is described as above. To be noted: P. falciparum in erythrocytes, SYBR Green DNA, 72 h; series mostly up to 28.7 µM. A digest of the protocol: as §1
For a further assay, the system named is CP192. Described as above. The settings on record: P. falciparum in erythrocytes, SYBR Green DNA, 72 h; series mostly up to 28.7 µM. The essentials: as §1
The next assay deals with CP203. The assay is described as above. To be noted: P. falciparum in erythrocytes, SYBR Green DNA, 72 h; series mostly up to 28.7 µM. The essentials: as §1
The next assay relates to CP211. The assay is described as above. To be noted: P. falciparum in erythrocytes, SYBR Green DNA, 72 h; series mostly up to 28.7 µM. The essentials:
as §1

The nature of assay [2]: qHTS drug screen for cell cycle checkpoint inhibitors in PARPi-resistant BRCA-mutant ovarian cancer cell lines. (AID 1963452; calls by dose curve). The settings on record: PEO1/OlaR viability, CellTiter-Glo luminescence, 96 h, stronger effect = lower value. The essentials: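 PEO1, PEO4 and PEO1/OlaR ovarian cancer cells, 600 per well, exposed 96 h at 37C to a dilution series. Viability read by CellTiter-Glo luminescence, normalized to DMSO and empty wells; activity summarized as Z-AUC.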

The target of assay [3] is Nuclear receptor subfamily 1 group I member 2 (Homo sapiens) (UniProt O75469). Briefly: Dual reporter qHTS for agonist of Pregnane X Receptor (hPXR) against the NCATS DSHEA and TCM libraries: Luminescence readout (AID 1920059). Note: 0% is about no effect. A digest of the protocol:
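Luminescent PXR reporter read (ONE-Glo) after a CellTiter-Fluor viability read, following 24 h, 37C treatment of HepG2 cells stably carrying hPXR-Luc.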

For assay [4] the target is unchanged. Briefly: Dual reporter qHTS for antagonist of Pregnane X Receptor (hPXR) against the NCATS DSHEA and TCM libraries: Luminescence Readout (AID 1920060).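 Note: HepG2 cells carrying hPXR luciferase reporter stimulated with rifampicin at 2 µM; 0% is about no effect.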 The essentials: (§2)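 hPXR-Luc HepG2 cells exposed 24 h at 37 C to compounds with 2 uM rifampicin in antagonist mode; luciferase luminescence measured by ONE-Glo, with CellTiter-Fluor viability read beforehand.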

Assay [5] can be described thus: Dual reporter qHTS for antagonist of Pregnane X Receptor (hPXR) against the NCATS DSHEA and TCM libraries: Fluorescence Readout (AID 1920061). Note: 0% is about no effect. A digest of the protocol: as §2
Another assay deals with AA1029. The assay can be described thus: qHTS profiling for inhibitors of Plasmodium falciparum proliferation (AID 504749). Note: nearly all actives have a fitted effect of over 60% in size. Note: potency is the fitted concentration of half-maximal effect. The settings on record: P. falciparum in erythrocytes, SYBR Green DNA, 72 h; series mostly up to 28.7 µM. The essentials:
as §1

A further assay has as its system ATS189. Described as above. The settings on record: P. falciparum in erythrocytes, SYBR Green DNA, 72 h; series mostly up to 28.7 µM. The essentials: as §1
The test system of another assay is ATS95. The assay is described as above. To be noted: P. falciparum in erythrocytes, SYBR Green DNA, 72 h; series mostly up to 28.7 µM. A digest of the protocol:
as §1

In another assay the test system is CP185. The assay is described as above. The settings on record: P. falciparum in erythrocytes, SYBR Green DNA, 72 h; series mostly up to 28.7 µM. The essentials: as §1
The next assay has as its system CP191. Described as above. The settings on record: P. falciparum in erythrocytes, SYBR Green DNA, 72 h; series mostly up to 28.7 µM. The essentials: as §1
A further assay relates to CP194. The assay is described as above. To be noted: P. falciparum in erythrocytes, SYBR Green DNA, 72 h; series mostly up to 28.7 µM. The essentials:
as §1

A further assay deals with CP201. Described as above. The settings on record: P. falciparum in erythrocytes, SYBR Green DNA, 72 h; series mostly up to 28.7 µM. The essentials:
as §1

The test system of a further assay is CP215. Described as above. The settings on record: P. falciparum in erythrocytes, SYBR Green DNA, 72 h; series mostly up to 28.7 µM. The essentials: as §1
The mark [6] stands for this setting: measured here: PEO1 parental Z-AUC.

Sequence of Nuclear receptor subfamily 1 group I member 2 (Homo sapiens) (O75469 whole entry, looked up): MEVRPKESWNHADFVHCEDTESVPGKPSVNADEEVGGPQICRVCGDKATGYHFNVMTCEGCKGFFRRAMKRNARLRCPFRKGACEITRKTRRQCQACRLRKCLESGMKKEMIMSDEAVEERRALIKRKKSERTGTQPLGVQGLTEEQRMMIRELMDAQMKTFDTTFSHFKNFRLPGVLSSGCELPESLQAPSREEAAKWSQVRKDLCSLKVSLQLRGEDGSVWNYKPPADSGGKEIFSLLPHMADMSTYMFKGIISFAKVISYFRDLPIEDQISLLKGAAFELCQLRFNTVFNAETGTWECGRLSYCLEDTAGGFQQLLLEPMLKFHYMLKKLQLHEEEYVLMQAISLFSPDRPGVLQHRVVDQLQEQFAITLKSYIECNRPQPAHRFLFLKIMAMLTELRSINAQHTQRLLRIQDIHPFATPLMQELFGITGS

In the case of `CN1C2CCC1CC(OC(c1ccccc1)c1ccccc1)C2` (configuration not stated), the result (in assay [1]; in the assay with AS120; with C2A; with CP211) was inactive. In addition, the Potency result in the assay with 3D7, in the assay with CP192 and in the assay on CP203 was “inactive” throughout. Moreover, the Potency in the assay on 7G8 is 4.47 µM (active).

For `CN(C)S(=O)(=O)c1ccc2c(c1)/C(=C/c1cc3c([nH]1)CCCC3)C(=O)N2`, the Z-AUC in assay [2] is 1.05 (inactive); in [2] (setting [6]), 0.668; in assay [2] (measured here: PEO4 Z-AUC) it was 0.277.

`C=C1C[C@@]23CC[C@H]4[C@@](C)(CCC[C@@]4(C)C(=O)OC4OC(CO)C(O)C(O)C4O)[C@@H]2CC[C@]1(OC1OC(CO)C(O)C(O)C1OC1OC(CO)C(O)C(O)C1O)C3` (some centres not stated): the call in [3], in assay [4] and in [5] was inactive.

Turning to `CC1=C(/C=C/C(C)=C/C=C/C(C)=C\C(=O)O)C(C)(C)CCC1`, the Z-AUC in assay [2] was -0.242 (inactive); in assay [2] (setting [6]) it was 0.115; in assay [2] (measured here: PEO4 Z-AUC), 0.0344.

On to `O=C1Nc2ccc(I)cc2/C1=C/c1cc(Br)c(O)c(Br)c1`, for which the Z-AUC was 1.3 (inactive) in assay [2], 0.638 in [2] (setting [6]) and 0.686 in [2] (measured here: PEO4 Z-AUC).

As to `CCCCCCCCCCCCCCC[C@H](O)[C@H](N)CO`, the outcome (in [1]; with AA1029; in the assay on AS120; in the assay with ATS95; in the assay on C2A; in the assay on CP185) was inactive. In addition, the call in the assay with CP194, in the assay with CP201, in the assay on CP211 and with CP215 was inactive. The Potency result in the assay with 3D7, in the assay with ATS189, in the assay on CP191, in the assay on CP192 and with CP203 was “inactive” in each case.

`O=C(O)/C=C/c1ccc(O)c(O)c1`: the outcome in assay [4] and in assay [5] was inactive.

Consider `CCCc1c(OCCCOc2ccc(OCC(=O)O)cc2)ccc(C(C)=O)c1O`, for which the Z-AUC in [2] is 1.58 (inactive); in assay [2] (setting [6]) it was 1.27; in [2] (measured here: PEO4 Z-AUC), 1.18.

Take `CC(C)NC[C@H](O)COc1ccc(CC(N)=O)cc1`: the molecule was called inactive (in assay [1]; with AA1029; in the assay with AS120; in the assay on ATS95; with C2A; in the assay with CP185). For the same molecule, the call in the assay on CP194, with CP201, in the assay with CP211 and in the assay on CP215 was inactive. Moreover, the Potency entry in the assay with 3D7, in the assay with 7G8, with ATS189, with CP191, with CP192 and with CP203 was “inactive” each time.

For the molecule `c1ccc(C2CN3CCSC3=N2)cc1` (configuration not stated), the Potency is 11.2 µM (active) in the assay on 3D7; 0.794 µM (active) with 7G8; 5.01 µM (active) in the assay with ATS189; 7.94 µM (active) in the assay with CP191; 19 µM (active) with CP192; 16.9 µM (active) with CP203. Further, the molecule was called inactive in the assay with CP201.

Turning to `CC(O)C(O)[C@H]1CNc2nc(N)[nH]c(=O)c2N1` (some centres not stated), the molecule was classed as inactive (in assay [1]; in the assay with AA1029; in the assay on AS120; in the assay on ATS95; in the assay on C2A; in the assay on CP185). The molecule was called inactive with CP194, with CP201, in the assay with CP211 and with CP215. In addition, the Potency result with 3D7, in the assay on ATS189, in the assay with CP191, in the assay on CP192 and in the assay on CP203 was “inactive” each time.

For `COc1cc(/C=C(\C#N)C(=O)Nc2nnc(C(F)(F)F)s2)ccc1OCc1ccc(C(F)(F)F)cc1C(F)(F)F`, the Z-AUC in assay [2] is 0.582 (inactive); in [2] (setting [6]), 0.483; in [2] (measured here: PEO4 Z-AUC), 0.578.

For `CCCCCCCCCCCCCCCCCCOC[C@H](COP(=O)([O-])OCC[N+](C)(C)C)OC`, the call (in [1]; with AA1029; in the assay with AS120; in the assay with ATS95; in the assay on C2A; in the assay with CP185) was inactive. Also, the outcome in the assay with CP194, with CP201, with CP211 and with CP215 was inactive. The Potency result in the assay on 3D7, in the assay on 7G8, with ATS189, in the assay on CP191, with CP192 and in the assay on CP203 was “inactive” each time.

The values above are taken from PubChem BioAssay (NCATS).
